Compound activity from PubChem.
Pf growth 96h: P. falciparum growth inhibition at 96 hours; P. falciparum luciferase reporter growth, 96 h; hit rate 6.9% among 320,000; AID 504834; Potency, µM (highest dose often 28.7 µM), actives largely listed as inhibitors
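Cell-based qHTS: luciferase-tagged P. falciparum in erythrocytes (2% hematocrit, 0.05% parasitemia final) incubated with compounds for 96 hours, 37 C, 5% CO2; luciferase detection reagent then added and luminescence measured.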
HCMV inh: blocks human cytomegalovirus replication. HFF cells, HCMV-luciferase reporter, 72 h; stronger effect = lower value. hit rate 4.5% among 410,000. activity change, negative = inhibition, % at 57.5 µM. AID 1259415; in the data active = activity change below about -60%; inconclusive = no clear call, values can overlap the other calls; inactive = above about -39%
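Cell-based, HFFs, 1000 cells/well, 16 h 37C; cpds in DMSO + HCMV-luc, MOI 1 PFU/cell; 72 h 37C; OneGlo luminescence after 5 min RT; norm. to buffer vs Salinomycin 10uM.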
FBPA Giardia inh: Giardia lamblia aldolase inhibition; Potency, µM (series often up to 59.6 µM), usual class: inhibitors; A8B2U2; purified Giardia FBPA; AID 2451; hit rate 0.71% among 290,000; also: nearly all actives have a fitted effect of over 55% in size
Target sequence (A8B2U2 whole entry, looked up): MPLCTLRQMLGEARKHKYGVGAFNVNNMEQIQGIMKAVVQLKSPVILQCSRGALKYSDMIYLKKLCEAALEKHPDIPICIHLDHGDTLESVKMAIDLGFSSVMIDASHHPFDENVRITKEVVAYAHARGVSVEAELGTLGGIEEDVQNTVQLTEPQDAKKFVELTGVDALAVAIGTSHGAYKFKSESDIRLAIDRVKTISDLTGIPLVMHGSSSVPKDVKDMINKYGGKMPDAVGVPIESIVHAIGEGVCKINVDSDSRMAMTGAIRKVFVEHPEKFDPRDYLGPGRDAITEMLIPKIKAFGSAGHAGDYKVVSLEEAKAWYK
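Giardia FBPA (40 nM reagent) was preincubated 10 min at RT with compound (up to 57.5 uM final), then substrate plus GAPDH/TPI/NAD/arsenate coupling system with diaphorase/resazurin was added; resorufin fluorescence (525/598 nm) was read after 20 min.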
Sm TGR block: blocks Schistosoma mansoni thioredoxin glutathione reductase; Q962Y6; purified TGR, DTNB reduction, TNB absorbance 405 nm; Potency, µM (top dose mostly 114 µM), hits mostly inhibitors; hit rate 3% among 360,000; also: nearly all actives have a fitted effect of over 60% in size
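First, TGR (20 nM dispensed) and NADPH were mixed with compound. Second, a 15 min room-temperature incubation followed. Third, further NADPH and then DTNB were added to start the reaction. Finally, TNB absorbance was monitored kinetically.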
Pf growth 48h: inhibits P. falciparum growth in the first generation, 48 h; P. falciparum luciferase growth in erythrocytes, 48 h; hit rate 5.9% among 310,000; Potency, µM (doses to about 28.7 µM), hits mostly inhibitors; AID 504832
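Compounds are pin-transferred into medium, infected erythrocytes (2% hematocrit, 0.1% parasitemia final) are added, and plates sit one parasite generation at 37 C in 5% CO2. Detection reagent is then added and luminescence measured.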
A number is an active result; 0 = inactive; ? = inconclusive; - = no result shown; [ ] = remark or other dose. An excerpt weighted towards active compounds, which were near 14% of everything screened. Unless noted, calls follow the shape of the dose curve; as a rule, active = well fitted curve in the direction sought with a large enough effect; inconclusive = small, poorly fitted or top-dose-only effect, or another doubt; inactive = no such curve, though single readings can be large; an effect the other way counts as inactive or inconclusive.

SMILES | Pf growth 96h | HCMV inh | FBPA Giardia inh | Sm TGR block | Pf growth 48h
CC(Nc1cc(N2CCNCC2)ccc1[N+](=O)[O-])c1ccccc1 (stereo not drawn) | 0 | 0 | 0 | 0 | 0
CCOc1ccc(S(=O)(=O)N2CCOCC2)cc1NC(=O)CN1C(=O)NC(C)(c2ccccc2)C1=O (stereo not drawn) | ? | 0 | - | 0 | ?
CCOC(=O)N1CCN(C(=O)Cn2ncc3c4ccccc4n(Cc4ccc(F)cc4)c3c2=O)CC1 | - | 0 | - | 0 | -
Cc1cc(C)nc(N2Cc3ccccc3C2=N)n1 | ? | ? | 0 | 0 | 15µM
Cc1ccc(C)n1NC(=O)c1ccccc1O | 9.3µM | 0 | 0 | 0 | ?
CC(=O)Nc1ccc(CN2CCN(CC=C(C)C)C(CCO)C2)cc1 (stereo not drawn) | ? | 0 | 0 | 0 | 0
CC(=O)Nc1ccc(S(=O)(=O)Nc2ccc(-n3cnnn3)cc2)cc1 | ? | 0 | - | 0 | 0
CC(C)CN1CCC(=O)N([C@H](CSc2ccccc2)Cc2ccccc2)CC1 | 13.1µM | 0 | 0 | ? | ?
Cc1ccc(-c2nc(CN(CC3CCC3)CC3CCCO3)c(C)o2)s1 (stereo not drawn) | 0 | ? | 0 | 56µM | ?
CCC1Sc2ccc(S(=O)(=O)CCC(=O)Nc3ccc(C(=O)OC)cc3)cc2NC1=O (stereo not drawn) | 0 | 0 | 0 | ? | 0
COc1ccc(S(=O)(=O)NC2CC3CCC2C3)cc1 (stereo not drawn) | 8.3µM | 0 | 0 | 0 | 0
COc1ccccc1N1CCN(S(=O)(=O)c2ccc3c(c2)CCCN3C(C)=O)CC1 | - | 0 | - | 0 | -
CC(NCCC1(Cc2ccccc2Cl)CCOC(C)(C)C1)c1cccs1 (stereo not drawn) | 12µM | 0 | 0 | 0 | ?
COc1cccc(CNC(=O)CCSCc2ccccc2F)c1 | ? | 0 | 0 | 0 | 0
C[C@@H]1CN([C@@H](C)CO)C(=O)CCCn2nncc2CO[C@H]1CN(C)C(=O)c1ccc(N2CCN(C)CC2)cc1 | - | 0 | - | - | -
N#Cc1c(C(F)(F)F)cc(-c2cccs2)nc1SCC(=O)Nc1cccc(Cl)c1 | - | 0 | - | 0 | -
CC[C@H](C)[C@H](NC(=O)[C@H](CCCNC(=N)N)NC(=O)[C@@H]1CCCN1C(=O)[C@H](Cc1ccccc1)NC(=O)[C@H](Cc1cnc[nH]1)NC(=O)[C@H](CCCNC(=N)N)NC(=O)[C@@H](NC(=O)[C@H](C)NC(=O)[C@H](CCC(=O)O)NC(=O)[C@H](CC(N)=O)NC(=O)[C@@H](N)CCCCN)C(C)C)C(=O)N[C@@H](Cc1c[nH]c2ccccc12)C(=O)N[C@@H](CC(C)C)C(=O)O | - | - | 0 | - | -
CCN1CCN(Cc2c(O)ccc3c2O/C(=C\c2ccccc2)C3=O)CC1 | 12µM | 0 | 0 | 45µM | ?
COc1ccc(-c2nn(C)c(=O)c3ccccc23)cc1NC(=O)Cn1nc(C)c2ccccc2c1=O | 0 | 0 | 0 | 0 | 10µM
CCOC(=O)C1CCCN(C(=S)Nc2ccc(OC)cc2)C1 (stereo not drawn) | 0 | -67 | 0 | 0 | 0
CNC(=S)N(CCc1c(C)[nH]c2ccc(C)cc12)Cc1ccc(OC)c(OC)c1 | 10.4µM | 0 | 0 | 0 | ?
O=C1C2C(c3ccccc3)CC=CC2C(c2ccc(C(F)(F)F)cc2)N1Cc1ccccc1 (stereo not drawn) | - | - | 0 | - | -
NC(=O)C1O[C@@H](O)[C@H](O)[C@@H](O)[C@H]1O (stereo partly drawn) | - | - | 0 | - | -
Cc1ccc(C)c(-c2nnc(NC(=O)CCS(=O)(=O)c3ccc(F)cc3)o2)c1 | 0 | 0 | - | 0 | 0
COc1ccc(S(=O)(=O)N2CCCCCC2)cc1NC(=O)CN1C(=O)NC(C)(c2ccc(C)cc2)C1=O (stereo not drawn) | ? | 0 | - | ? | ?
SMILES | Pf growth 96h | HCMV inh | FBPA Giardia inh | Sm TGR block | Pf growth 48h
O=C(NCc1ccccc1)C1(C(F)(F)F)CC(CCCO)CCCO1 (stereo not drawn) | - | 0 | 0 | - | -
N#Cc1cccc(NC(=S)Nc2ccccc2)c1 | 0 | -68 | 0 | 50µM | 0
Oc1ccc(-c2nc3ncccn3c2Nc2ccc3c(c2)OCO3)cc1 | 0 | 0 | 0 | 0 | ?
CCCn1cc(CN2CCC(Cc3ccccc3)(C(=O)OCC)CC2)c(C)n1 | 10µM | ? | 0 | 0 | 0
CSc1ccc(/C=C/C(=O)c2c(O)cc(C)oc2=O)cc1 | ? | -80 | 0 | 0 | ?
Cc1cc(C(=O)CSc2nnc(-c3ccco3)o2)c(C)n1CC1COc2ccccc2O1 (stereo not drawn) | 4.7µM | 0 | 0 | 0 | 10µM
NC(=O)Cn1nc([N+](=O)[O-])nc1Oc1ccccc1F | ? | 0 | 0 | 0 | 0
Nc1ccc2ccccc2c1C(=O)c1ccccc1 | - | 0 | - | - | -
CSc1nc(N)nc(SCC(=O)Nc2cccc(F)c2)c1C#N | 0 | -65 | 0 | 0 | ?
S=C(NN=Cc1ccccn1)N(Cc1ccccn1)Cc1ccccn1 | - | -77 | - | - | -
Cc1[nH]c2ccccc2c1CCN(Cc1cccnc1)C(=S)NC(C)(C)C | 13.1µM | 0 | 0 | ? | 0[0.00184 µM]
CC(C)NC(=O)c1onc(CSc2ccc(Cl)cc2)c1C(=O)O | 0 | 0 | 0 | 0 | 0
Cc1cccc[n+]1CC(=O)c1ccc(NC(=O)c2ccccc2)cc1 | 0 | 0 | 0 | ? | 2.9µM
COc1ccc(COc2cc(-c3cccc(OC)c3)nc3ccc(NC(=O)c4cccnc4)cc23)cc1 | 2.3µM | 0 | 0 | 0 | 2.9µM
COc1ccc(OCc2ccc(-c3nc(C#N)c(N4CCC(C)CC4)o3)o2)cc1 | - | 0 | - | 0 | -
NC1=NC[C@H](c2ccccc2)N1CCc1cc(C(F)(F)F)cc(C(F)(F)F)c1 | 3.7µM | -71 | 0 | 0 | 13µM
Cc1ccc(S(=O)(=O)N2[C@@H](CO)CO[C@H]2CC(=O)c2cccs2)cc1 | - | 0 | - | - | -
Cc1cc(C)c(C)c(OCCNCc2ccccc2)c1 | 12µM | 0 | ? | 0 | 0
COc1ccc(S(=O)(=O)N2CCN(c3ccc(Cl)c(Cl)c3)CC2)c2ccccc12 | - | 0 | - | 0 | -
COc1ccccc1NC(=O)c1cc2c(-c3ccccc3)nn(-c3ccccc3)c2s1 | - | -61 | - | 0 | -
Cc1ccccc1NCC(=O)N/N=C/c1c(C)c(C(=O)c2ccc(Cl)cc2)n2ccccc12 | 4.7µM | 0 | 0 | 0 | 13µM
CSc1ccc(S(=O)(=O)N2CCC(C(=O)NC3CC3)CC2)cc1 | 0 | 0 | 0 | 0 | 4.1µM
CC1C(=O)OC(c2ccc(Cl)cc2)C(C)(C)C1=O (stereo not drawn) | 0 | 0 | 0 | 0 | 0
CC(C)C(C)NC(=O)CN1C(=O)NC(c2ccccc2)(c2ccccc2)C1=O (stereo not drawn) | 0 | 0 | 0 | 0 | 0
COc1ccccc1CN1CCCC(CN(CCN(C)C)C(=O)C2CCCC2)C1 (stereo not drawn) | ? | 0 | 0 | 0 | ?
CCCCCC1CC(CC#CCN2CCOCC2)C(=O)O1 (stereo not drawn) | 0 | 0 | 0 | 22µM | 0
CC(=O)Nc1ccc(CN2CCN(C3CCCC3)C(CCO)C2)cc1 (stereo not drawn) | 8.3µM | 0 | 0 | 0 | 0
c1ccc(-n2cnc3ccccc32)cc1 | 0 | -93 | 0 | 0 | 0
